Test results as given in ChEMBL document CHEMBL3988442, “University of Dundee, Small-Polar-MMV Screening Library” (2021).
About 13,000 (27%) of roughly 48,000 compounds showed an effect of 50% or more. The list shows a part of the results.

system: Wolbachia pipientis; assay: Anti-Wolbachia Cell-Based Screen; format: functional; design: scale not given: in the data most compounds retested in dose-response had high values; settings: 5 µM

Row | SMILES | Percent Effect
1 | CNCc1cn(CC2CCN(Cc3cccs3)CC2)nn1 | 1.439%
2 | CCC(NC(=O)c1cccc(N2CCCC2=O)c1)c1ccc(OC)cc1 (configuration not stated) | -14.69%
3 | Cc1csc(N2CCCN(Cc3ccn(C)c(=O)c3)CC2)n1 | 2.494%
4 | CC(C)Oc1ccc(Cl)c(C(=O)N2CCN(CCO)CC2)n1 | 76.59%
5 | CCCC(=O)N1CCC(c2nn(C)c(=O)n2-c2ccccc2)CC1 | 0.6972%
6 | COc1cccc([C@@H](C)n2ccnc2-c2cc3n(n2)CCNC3)c1 | -10.36%
7 | CC[C@@]1(O)CCN(C(=O)c2cccc3cc(C)oc23)C[C@H]1O | 10.55%
8 | c1ccc(-c2nc(CN3CCOC(Cn4cccn4)C3)co2)cc1 (configuration not stated) | 93.62%
9 | COc1ccc(-c2cc(N)ccn2)c(OC)c1OC | -25.01%
10 | CCC(=O)Nc1cccc(OCC(=O)N2CC=CC2C(C)C)c1 (configuration not stated) | 89.02%
11 | c1ncn(Cc2nnc(C3CCN(C4CCOCC4)CC3)n2C2CC2)n1 | -14.43%
12 | CC(C)(C)S(=O)(=O)CCNC(=O)c1cnc(-c2ccccc2)nc1 | -10.41%
13 | CN(C)C(=O)Cc1ccc(NC(=O)c2cn(C)nn2)cc1 | -4.709%
14 | Nc1ccnn1C1CCN(Cc2ccccc2)C1 (configuration not stated) | -4.351%
15 | CCn1c(C)nnc1CN(C)C1CCN(Cc2nnc(C3CC3)o2)C1 (configuration not stated) | 99.37%
16 | CC(O)CN1CCN(C(=O)c2cnn(-c3ccc(Cl)cc3)c2)CC1 (configuration not stated) | -6.081%
17 | CCCN1CCCC2(CCN(S(=O)(=O)c3cccnc3)C2)C1=O (configuration not stated) | 3.088%
18 | CC(C)(C)CC(=O)NC[C@H]1OC[C@@H](NCc2ccccn2)[C@@H]1O | -12.57%
19 | CC(=O)N1[C@H](Cn2cncn2)C[C@@H]2CN(Cc3ccccn3)CC[C@@H]21.O=C(O)C(F)(F)F.O=C(O)C(F)(F)F | 10.04%
20 | Cn1nc(CNC(=O)C2CCCCC2)cc1C1CC1 | 119.6%
21 | Cc1nn(C)c2ncc(NC(=O)N(C)Cc3cc(Cl)cn3C)cc12 | -3.854%
22 | Cc1noc2nc(C3CCCN(Cc4cccnc4)C3)cc(C(F)F)c12 (configuration not stated) | 110%

Row | SMILES | Percent Effect
23 | Cc1cc(CN(Cc2ccccc2)CC(O)c2cccs2)on1 (configuration not stated) | -11.7%
24 | CN(C)C(=O)COC[C@]12COC[C@H]1CN(Cc1ccoc1)C2 | -6.231%
25 | Cc1cnc(CN2CCN(C(C)c3nc(C4CC4)no3)CC2)cn1 (configuration not stated) | 13.95%
26 | O=C1OCCCN1Cc1nc(-c2ccncc2)no1 | 8.814%
27 | O=C(Cn1cc(I)cn1)N1CCc2ccccc2C1 | 13.89%
28 | Cc1noc(C)c1CNC(=O)N1CCC(CN2CCC(C)CC2)CC1 | 0.5097%
29 | CC(C)CN1C(=O)CC[C@H]2CN(C(=O)c3ncc[nH]3)CC[C@H]21 | 5.326%
30 | O=C(NCCCC(=O)N1Cc2ccccc2C1)NCc1ccsc1 | 1.068%
31 | Cc1cc(C(=O)Nc2ccc(CN3CCOCC3)cn2)n(C)n1 | -8.587%
32 | O=c1oc(-c2ccc(F)cc2)nn1CN1CCSCC1 | 92.99%
33 | CN(Cc1cncs1)C1CCN(C(=O)OC(C)(C)C)CC1 | 3.797%
34 | COc1ccccc1CC1CCCN(CCC#N)C1 (configuration not stated) | -6.976%
35 | CC1CCCN(S(=O)(=O)NCc2ccccc2Cn2cncn2)C1 (configuration not stated) | 105.5%
36 | COCc1nc(CN2CCN(c3ccc(OC)cc3)C(=O)C2C)no1 (configuration not stated) | 94.02%
37 | COCC1CC2(CCN(C(=O)c3occc3C)CC2)CO1 (configuration not stated) | -1.906%
38 | Cc1cc(C(C)NC(=O)CCN2C(=O)c3ccccc3C2=O)c(C)o1 (configuration not stated) | -2.425%
39 | CC(=O)Nc1cccc([C@H]2C[C@@H](NC(C)=O)CCO2)c1 | 88.4%
40 | Cc1ccc(F)c(C(=O)NC2CCC(N3C(=O)CCC3=O)CC2)c1 (configuration not stated) | -6.109%
41 | COCC(C)NC(=O)c1cn(C(C)C)cc2c(=O)[nH]nc1-2 (configuration not stated) | 106.6%
42 | Cc1ccc(S(=O)(=O)N2CC[C@@H]3C[C@H](NC(=O)c4n[nH]cc4Cl)[C@@H]32)cc1 | 97.43%
43 | Cc1n[nH]cc1CNCC1(c2ccccc2Cl)CCOCC1 | 10.52%
44 | Cc1ccccc1C(=O)N1CCCn2cnc(CN3CCCC3=O)c2C1 | 104.2%

Row | SMILES | Percent Effect
45 | CC(C)c1cc(NC(=O)CNC2CCCN(c3cccnn3)C2)on1 (configuration not stated) | 100.2%
46 | Cc1ccc(S(C)(=O)=O)cc1C(=O)NS(=O)(=O)c1ccc(Cl)cc1 | -5.911%
47 | Cc1cnc(-c2nc(C3CCN(Cc4ccccc4Cl)CC3)no2)cn1 | 142.3%
48 | O=C(Cc1cccnc1)N1CCC2(CCN(C3CCOC3)CC2)C1 (configuration not stated) | 6.84%
49 | O=C(NCC1CCCO1)c1cc(COc2ccccc2F)[nH]n1 (configuration not stated) | -5.725%
50 | C[C@@H]1CN(C(=O)CCCn2nnc(-c3ccc(F)cc3)n2)C[C@]1(C)O | 1.392%
51 | CS(=O)(=O)N1CCC2(CC1)CN(CC1CC1)CC21CCNC1=O.O=C(O)C(F)(F)F (configuration not stated) | -40.94%
52 | O=c1[nH]nc(-c2cccs2)c2sc(N3CCOCC3)nc12 | -14.46%
53 | CCc1nc(C2CCCN2C(=O)CCc2nc(C(C)(C)C)no2)no1 (configuration not stated) | 121.6%
54 | O=C(CNc1ccc(F)cc1OCC(F)(F)F)NCC(F)(F)F | -7.353%
55 | O=C(O)C(F)(F)F.O=C(O)C(F)(F)F.c1cncc(-c2ccc3c(c2)CCC32CCN(Cc3nccs3)CC2)c1 | 11.05%
56 | CCC(C)N(C)CCNC(=O)c1ccccc1OCCOC (configuration not stated) | 91.86%
57 | CN(C)C(=O)c1cc(-c2ccc(S(C)(=O)=O)cc2)c2cnn(C)c2n1 | 108.3%
58 | Cc1nnc(NCc2ccc(Br)cc2)o1 | -15.89%
59 | Cc1cc(CNC(=O)CCc2ccc(S(N)(=O)=O)cc2)no1 | -2.333%
60 | O=C(C1CC(=O)N(C2CCCC2)C1)N1CCN(CCn2cccc2)CC1 (configuration not stated) | -10.58%
61 | Cc1nc(-c2ccc(CC(=O)N3CCNC(=O)C3)cc2)cs1 | -10.4%
62 | CN(C)C1CCCN(C(=O)NCCC(=O)N2CCCCCC2)C1 (configuration not stated) | 0.3491%
63 | O=C(CCOc1cccc(F)c1)N1CCCC1Cn1cccn1 (configuration not stated) | 124.8%
64 | CCC1CCN(CCn2cnc3c(C)csc3c2=O)CC1 | -5.154%
65 | CC(=O)NC1CCCN(Cc2ccc(OCc3ccccn3)cc2)C1 (configuration not stated) | -5.429%
66 | Cc1ncsc1CNc1cccc(OCCN2CCCC2)c1 | 8.667%

Row | SMILES | Percent Effect
67 | O=C(NCc1ccccc1CN1CCOCC1)Nc1nncs1 | 33.23%
68 | CCCS(=O)(=O)NCC1OCCc2cn(CC3CCOCC3)nc21 (configuration not stated) | -15.6%
69 | O=C(CNC(=O)Nc1cccc(-c2nccs2)c1)NCCO | -9.757%
70 | O=C1NC2(CCN(CCc3ccccc3)CC2)CC1c1ccccc1 (configuration not stated) | -3.919%
71 | O=S(=O)(NCCNc1cc(-n2cccc2)ncn1)c1cccs1 | 9.931%
72 | Fc1ccc(CNCC2Cn3nncc3CO2)cc1.O=C(O)C(F)(F)F (configuration not stated) | 10.26%
73 | COc1ccc(-c2cc(C3CCCCCN3S(=O)(=O)N(C)C)on2)cc1 (configuration not stated) | -9.2%
74 | COCCNC(=O)Cn1c(-c2cccc(F)c2)nc(C)c(CCO)c1=O | 196.7%
75 | Cc1cc(CN2CCN(c3ccnc(-c4ccccc4)n3)CC2)no1 | 122.7%
76 | Cl.NCC1CCCCN1C(=O)Cc1cccc(Br)c1 (configuration not stated) | -8.019%
77 | CCCC(O)CN1CC(C)(C)CN(C(=O)c2ccc(Cl)cc2)CC1=O (configuration not stated) | 78.76%
78 | O=C(c1cn(-c2ccccc2Cl)nn1)N1CCSCC1 | 139.5%
79 | CCN(C)CC(=O)N1CCCC(c2nnc(CN3CCOCC3)n2C)C1 (configuration not stated) | 14.42%
80 | CCOc1ncccc1CNC(=O)N1CCC(n2cncn2)CC1 | 108.5%
81 | Cc1ncsc1CN1CC(C)(C2CC2)CC1=O (configuration not stated) | -4.839%
82 | CN1CCN(CCCNS(=O)(=O)Cc2ccccc2F)CC1 | -19.52%
83 | Cc1nnc(CN(C)CCOc2cccc(Cl)c2)o1 | 6.512%
84 | CCOC(=O)C1CCN(C(=O)CN2CCCC2c2ccccc2C)CC1 (configuration not stated) | -25.1%
85 | CCN(CC)S(=O)(=O)c1csc(C(=O)N2CCC(C(N)=O)CC2)c1 | 5.806%
86 | O=C(c1ccc2nncn2c1)N1CCSC2(CCCCC2)C1 | -6.872%
87 | c1nc(NCC2(N3CCOCC3)CCSC2)c2sccc2n1 (configuration not stated) | -18.02%
88 | Cc1ccc2oc(CN3CCn4nc(CCC(=O)O)cc4C3)c(C)c2c1 | 5.001%

Row | SMILES | Percent Effect
89 | CC(C)(CN1CCCC1)CN1CCC(Cn2cc(CCO)nn2)CC1 | 39.97%
90 | O=C(NCCOc1ncc(Cl)cc1Cl)c1ccncc1 | -15.07%
91 | c1cnc(NCC2Cn3nnc(-c4ccsc4)c3CO2)nc1 (configuration not stated) | -8.794%
92 | CCN1CCCC1Cn1ccc2c(OC)c(OC)ccc2c1=O (configuration not stated) | -2.049%
93 | Cc1nn(C)c(C)c1CCC(=O)Nc1nnc(C2CC2)s1 | 27.73%
94 | O=C(CCc1cc(Cl)no1)N1CCN(CCn2cncn2)CC1 | -9.479%
95 | COCC1N(C(=O)c2ccc3c(c2)OCCCO3)[C@H]2CC[C@]1(O)CC2 (some centres not stated) | 106.3%
96 | O=C(CCNS(=O)(=O)c1cccnc1)N1CCOC(c2ccccc2)C1 (configuration not stated) | -17.46%
97 | O=C(O)C(F)(F)F.O=C(O)C(F)(F)F.c1cc(CNCC2OCCc3cn(CC4CC4)nc32)cs1 (configuration not stated) | -9.045%
98 | CCCn1nc2c(cc1=O)CN(CC(=O)N(C)c1nccs1)CC2 | -22.84%
99 | COc1ccc(CC(=O)N2Cc3nccn3CC(CN(C)C)C2)cc1.O=C(O)C(F)(F)F (configuration not stated) | 100.3%
100 | CCc1nc(-c2cncnc2C2CCNC2)no1 (configuration not stated) | 125.4%
101 | CCn1ncc2c1C(COCC1CC1)CN(S(=O)(=O)N(C)C)C2.O=C(O)C(F)(F)F (configuration not stated) | 4.655%
102 | CC1CN(C(=O)NCc2ccn(C)c2)CCN1CC(F)(F)F (configuration not stated) | -7.034%
103 | CC(C)N1CCc2c(C(=O)N3CCOCC3)nn(C)c2C1.O=C(O)C(F)(F)F | 113.7%
104 | CN(C)C(=O)C1CN(Cc2ccc(C#N)cc2)c2ccccc2O1 (configuration not stated) | -2.727%
105 | CCc1noc(-c2ccc(SCC(=O)O)nc2)n1 | 5.745%
106 | COCCN(Cc1ccccc1)c1cc(C)ncn1 | -9.961%
107 | CSCC[C@H](N)C(=O)NCc1cc2n(n1)CCCN(C(=O)C1CCC1)C2 | 51.59%
